{"source": "PubChem BioAssay AID743285", "about": "(National Center for Advancing Translational Sciences (NCATS), 2014)", "note": "In all, about 1,100 compounds went through this assay and fewer than 10 were called active. Calls follow the shape of the dose curve; as a rule, active = well fitted curve in the direction sought with a large enough effect; inconclusive = small, poorly fitted or top-dose-only effect, or another doubt; inactive = no such curve, though single readings can be large or run the other way. The list is a sample of the results.", "data": [{"assay": "qHTS for Inhibitors of PI5P4K: ADP-Glo counter assay", "conditions": "ADP-Glo detection counter-screen, luciferase luminescence, no enzyme; series mostly up to 76.9 µM", "excerpt": "In addition to finding PI5P, we discovered the type II phosphatidylinositol 5-phosphate 4-kinase (PI5P4K) family (alpha, beta, gamma isoforms) that catalyze the conversion of PI5P to PI(4,5)P2. Alternatively, PI(4,5)P2 can also be synthesized through phosphatidylinositol-4-phosphate (PI4P) by the type I phosphatidylinositol 4-phosphate 5-kinases (PI4P5K). These PI5P4K enzymes therefore represent one way by which cells can regulate endogenous PI5P levels and play important roles in insulin signaling and in stress responses. […] A qHTS PI5P4K-alpha ADP-Glo assay was developed to identify specific modulators of human PI5P4K, phosphatidylinositol-5-phosphate 4-kinase (Type II PIPK). This assay was screened against the MLSMR containing ~400,000 small molecules (PubChem AID 652105). To confirm that the hits were not interacting with the detection enzyme system, a 1536-well counterscreen against the ADP-Glo kit (Promega) was utilized, as described in Davis et al., 2013 [1]. For this assay, an ATP/ADP mix of 80% ATP and 20% ADP was used to mimic the PI5P4K-alpha enzyme reaction. […] Therefore, true inhibitors of PI5P4K-alpha should have no activity in this assay. Davis et al., PLoS One. 2013;8(1):e54127. NIH Chemical Genomics Center [NCGC] NIH Molecular Libraries Probe Centers Network [MLPCN] MLPCN Grant: MH096575 Assay Submitter (PI): Atsuo Sasaki, Beth Israel Deaconess Medical Center\nTwo micoliter of assay buffer (0.038 M HEPES pH 7.4, 0.28 mM EGTA, 0.1% CHAPS, 7.5% DMSO) was dispensed into Greiner white solid bottom 1536-well assay plates. Compounds were then transferred via Kalypsys pin tool equipped with 1536-pin array (10 nL slotted pins, V&P Scientific, San Diego, CA). Next, 1 uL of ATP / ADP mix (4 uM ATP / 1 uM ADP final concentrations in 20 mM HEPES pH 7.4, 60 mM MgCl2, and 0.1% CHAPS) was added for a total reaction volume of 3 uL. The plates were incubated at room temperature for 60 minutes. To detect the activity, 2 uL of ADP-Glo reagent 1 was added to each well followed by 45 min room temperature incubation. Then, 4 uL of ADP-Glo reagent 2 was added to each well and the plates were incubated further for 30 min at room temperature. Finally, luminescence signal was detected using the PerkinElmer ViewLux plate reader (30 sec exposure). The data was normalized to control wells with 20% ADP / 80% ATP and wells with 100% ATP.", "values": [{"smiles": "Cc1cnc(NC(=O)CSc2c(Cl)cccc2Cl)s1", "outcome": "inactive"}, {"smiles": "Cc1cc(=O)n2[nH]c(-c3sccc3-n3c(C)ccc3C)cc2n1", "outcome": "inactive"}, {"smiles": "O=C(Cc1cccs1)N(CC1CCCO1)C1(C(=O)NC2CCCCC2)CCCCC1", "note": "(stereo not given)", "outcome": "inactive"}, {"smiles": "CCOC(=O)C1Nc2ccc(C(F)(F)F)cc2C2C=CCC12", "note": "(stereo not given)", "outcome": "inactive"}, {"smiles": "O=C1CC(c2ccccc2)=NN1c1ccc([N+](=O)[O-])cc1", "outcome": "inactive"}, {"smiles": "CC(=O)N1c2ccc(S(=O)(=O)NCCC(=O)N(C)C3CCCCC3)cc2CC1C", "note": "(stereo not given)", "outcome": "inactive"}, {"smiles": "O=C(COc1ccc(-n2cnnn2)cc1)Nc1ccccc1Cl", "outcome": "inactive"}, {"smiles": "Cc1cccnc1NC(=O)CSc1nnc(COc2ccc(C(C)C)cc2)n1C", "outcome": "inactive"}, {"smiles": "O=C(Nc1ccc(S(=O)(=O)Nc2nccs2)cc1)c1cc(-c2ccncc2)nc2ccccc12", "outcome": "inactive"}, {"smiles": "Cc1csc(=O)n1CCC(=O)OCC(=O)Nc1ccc(N2CCOCC2)cc1", "outcome": "inactive"}, {"smiles": "CCC(c1nnnn1Cc1ccco1)N(CCc1ccccc1)Cc1cc2ccc(OC)cc2[nH]c1=O", "note": "(stereo not given)", "outcome": "inactive"}, {"smiles": "Cc1ccc(C(c2nnnn2CS(=O)(=O)c2ccc(C)cc2)N2CCC(C)CC2)cc1", "note": "(stereo not given)", "outcome": "inactive"}, {"smiles": "COc1cccc2c(C)c(C(=O)O)[nH]c12", "outcome": "inactive"}, {"smiles": "CC(CNC(=O)c1ccc(Br)o1)NC(=O)c1ccc(Br)o1", "note": "(stereo not given)", "outcome": "inactive"}, {"smiles": "Cc1ccc(Cc2c(-c3ccco3)nc3ccc(Cl)cn23)cc1", "outcome": "inactive"}, {"smiles": "OCCNc1nc(Nc2ccc(Cl)c(Cl)c2)nc2ccccc12", "outcome": "inactive"}, {"smiles": "O=C(c1cc(-c2ccco2)nc2ccccc12)N(Cc1nnc(-c2ccc(Cl)cc2)o1)C1CC1", "outcome": "inactive"}, {"smiles": "O=C(c1cc2c(s1)CCC2)N1CCN(c2ccccc2)CC1", "outcome": "inactive"}, {"smiles": "O=C(c1cccnc1)N(c1cc2sc(=O)oc2c2ccccc12)S(=O)(=O)c1ccccc1", "outcome": "inactive"}, {"smiles": "COc1ccc(C(=O)N2CCC(C(=O)Nc3ccc(C)cc3)CC2)cc1", "outcome": "inactive"}, {"smiles": "COc1ccc(OCCCC(=O)Nc2nnc(C3CCCO3)s2)cc1", "note": "(stereo not given)", "outcome": "inactive"}, {"smiles": "Cc1cc(NC(=O)Nc2ccccc2[N+](=O)[O-])no1", "outcome": "inactive"}, {"smiles": "O=c1oc2cc(O)ccc2cc1-c1ccc(F)cc1", "outcome": "inactive"}, {"smiles": "COCCNC(=O)Nc1ccc2nc(-c3ccco3)c(-c3ccco3)nc2c1", "outcome": "inactive"}, {"smiles": "COc1ccc(S(=O)(=O)/N=C2\\C=C(NS(=O)(=O)c3ccccc3)C(=O)c3ccccc32)cc1", "outcome": "inactive"}, {"smiles": "COc1ccc(CCCc2nnc(SCc3nc4ccccc4c(=O)[nH]3)n2C)cc1", "outcome": "inactive"}, {"smiles": "CCOC(=O)c1cc2c(=O)[nH]c(C(Cl)(Cl)Cl)nc2o1", "outcome": "inactive"}, {"smiles": "OCCCNc1nccc(-c2cc(Nc3cccc(Cl)c3)ncn2)n1", "outcome": "inactive"}, {"smiles": "O=S(=O)(Nc1ccc2cn[nH]c2c1)c1ccccc1", "outcome": "inactive"}, {"smiles": "COc1cccc(C(=O)Nc2nc3ccc(S(C)(=O)=O)cc3s2)c1", "outcome": "inactive"}, {"smiles": "O=c1[nH]c2ccccc2n2c(-c3ccccc3)nnc12", "outcome": "inactive"}, {"smiles": "O=C(Cn1cnc2c(OCc3ccccc3)ncnc21)NCc1nc2ccccc2[nH]1", "outcome": "inactive"}, {"smiles": "O=C(Nc1nc(-c2ccncc2)cs1)C1COc2ccccc2O1", "note": "(stereo not given)", "outcome": "inactive"}, {"smiles": "COc1cc(=O)[nH]c(=O)n1C(=O)Cc1ccccc1", "outcome": "inactive"}, {"smiles": "COc1ccc(-c2cc(C(=O)Nc3ccccc3O)c3ccccc3n2)cc1", "outcome": "inactive"}, {"smiles": "Cc1cccc(C)c1NC(=O)C(c1ccc(C(F)(F)F)cc1)n1c(=O)c(-c2ccco2)nc2ccccc21", "note": "(stereo not given)", "outcome": "inactive"}, {"smiles": "O=C(NC1CCCCC1)C(c1cc2ccccc2o1)n1c(=O)c(-c2ccco2)nc2ccccc21", "note": "(stereo not given)", "outcome": "inactive"}, {"smiles": "COc1ccc(C(CNC(=O)c2ccc(OCc3cscn3)cc2)N2CCCC2)cc1", "note": "(stereo not given)", "outcome": "inactive"}, {"smiles": "Cc1cc2nc(-c3ccco3)c(Cc3cccc(F)c3)n2c(C)c1Br", "outcome": "inactive"}, {"smiles": "O=C(CCNS(=O)(=O)c1ccc(Br)s1)NCc1ccccc1Cl", "outcome": "inactive"}, {"smiles": "C[C@H](NC(=O)c1nc[nH]c1C(=O)N[C@@H](C)C(=O)OC(C)(C)C)C(=O)OC(C)(C)C", "outcome": "inactive"}, {"smiles": "CC(Oc1ccc(F)cc1)C(=O)N1CCN(c2ncccn2)CC1", "note": "(stereo not given)", "outcome": "inactive"}, {"smiles": "Cn1c(SCC(=O)Nc2ccc(Cl)cc2)nc(O)cc1=O", "outcome": "inactive"}, {"smiles": "Cc1ccc(Cn2c(C)nc3c(c2=O)c2nc4ccccc4nc2n3Cc2ccco2)cc1", "outcome": "inactive"}, {"smiles": "O=C(COC(=O)c1ccccc1O)NCc1ccco1", "outcome": "inactive"}]}]}
